# Hits are enriched below; roughly 2.8% of the tested compounds scored in any of these assays.
# MITF TRPM1 HTS: activators of MITF-driven TRPM1 promoter reporter, primary screen, cell-based, SK-MEL-5, luciferase, single point; SK-MEL-5 TRPM1-promoter luciferase, 24 h; % of positive control, neutral wells = 0; activation, % at 12.5 µM; hit rate 0.75% among 300,000; AID 588334, 2011;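 active means mean activation of at least 80% with every replicate also reaching 80%; inconclusive means mean reaches 80% but some replicate falls short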
# GAA850 FXN act: FXN promoter activators, primary screen, cell-based, luciferase luminescence, HEK293 lucGAA850; HEK293 lucGAA850 FXN promoter luciferase reporter, 24 h; percent of 10 µM SAHA response; activation, % at 6 µM; hit rate 0.56% among 360,000;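 active means activation above the average of all compounds screened plus 3 SD, cutoff fixed separately per campaign, cut at about 7.5% in these data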
# esBAF inh: Bmi1 luciferase reporter increase in mESCs, primary screen, esBAF inhibitor project, mouse ES cells, Bmi1 luciferase knock-in, single point | reporter increase, % at 12.5 µM | 24 h; 100% = twice the neutral-well signal | AID 602393, 2012 | hit rate 2% among 350,000; in the data active means activation above about 40%; inconclusive means no clear call, values can overlap the other calls;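 further: a rise in the Bmi1 reporter signal indicates esBAF inhibition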
# Wnt bcat act: Wnt/beta-catenin pathway activators, primary screen, cell-based, plate reader, single point; Wnt/beta-catenin reporter cell assay, activator; activation, % at 9.35 µM; hit rate 1.2% among 300,000; in the data active means activation above about 30%, passing the limit was not always enough; inconclusive means no clear call, values can overlap the other calls
# Hits are given with their value; n = inactive; u = inconclusive; x = no result given.
SMILES,MITF TRPM1 HTS,GAA850 FXN act,esBAF inh,Wnt bcat act
COC(=O)c1c(-c2ccc(SC)cc2)sc2ccccc12,n,n,69.6,n
COc1ccc(CN(C)C[C@@H]2OCCCC[C@@H](C)Oc3ccc(NC(=O)NC(C)C)cc3C(=O)N([C@@H](C)CO)C[C@H]2C)cc1,x,x,n,x
Cc1noc(C)c1NC(=O)Nc1ccc2c(c1)C(=O)N([C@@H](C)CO)C[C@@H](C)[C@@H](CN(C)C(=O)Nc1ccccc1)O2,x,x,n,x
C[C@@H]1CCCCO[C@H](CN(C)C(=O)CCCN(C)C)[C@H](C)CN([C@@H](C)CO)C(=O)c2cc(NC(=O)Nc3ccc(F)cc3)ccc2O1,x,x,n,x
CO[C@@H]1CN(C)C(=O)c2cc(NC(=O)c3cc(C)on3)ccc2OC[C@H](C)N(C(C)=O)C[C@@H]1C,x,x,n,x
O=C(C[C@@H]1CC[C@@H]2[C@H](COC[C@@H](O)CN2Cc2ccccc2F)O1)N[C@H]1CCN(Cc2ccccc2)C1,x,x,n,x
CCN1C(=O)CSC1=Nc1ccc(C(=O)O)cc1,n,n,n,n
O=C(Nc1nc2c(s1)CCCC2)c1ccc(Br)o1,n,n,n,x
O=c1cc(-c2ccsc2)oc2ccc(-c3ccc4cc[nH]c4c3)cc12,115,n,59,n
O=C(NCCC1=CCCCC1)c1cc(COc2c(F)cccc2F)on1,n,n,n,n
Cc1ccc(S(=O)(=O)N2C[C@H](O)COC[C@@H]3O[C@H](CC(=O)NCCN4CCCCC4)CC[C@H]32)cc1,x,x,n,x
Clc1ccc(-c2nc3n(n2)Cc2ccccc2-3)cc1,x,n,n,53
O=C(Nc1ccccc1)C1=C[C@H](c2ccccc2)C[C@H](OCCCCO)O1,n,n,51,33
O=C(CC(=O)c1ccncc1)c1ccccc1,n,n,x,n
O=C(NCCc1ccc(O)cc1)c1ccc(Cl)cc1,98,n,u,x
Cc1cc(OCC(F)(F)C(F)(F)C(F)(F)C(F)F)nc(N)n1,x,n,50,n
COc1ccc(-c2ccc3oc(-c4ccsc4)cc(=O)c3c2)cc1F,n,n,45,n
NC(=O)C(=O)N/N=C1\CCc2ccccc21,n,n,48,33
Nc1ccccc1-c1nc2ccccc2[nH]1,n,n,n,55
O=C1/C(=C\c2ccc([N+](=O)[O-])cc2)CCc2ccccc21,n,n,x,n
CO[C@@H]1CN(C)C(=O)c2ccc(NC(C)=O)cc2OC[C@H](C)N(C(=O)CN2CCOCC2)C[C@H]1C,x,x,n,x
CO[C@@H]1CN(C)C(=O)c2cc(NC(=O)c3cc(C)on3)ccc2OC[C@@H](C)N(C(=O)C2CC2)C[C@@H]1C,x,x,n,x
Cc1ccc(/C=N/NC(=O)c2ccco2)cc1,x,n,x,39
Cc1cc(-c2ccccc2)nc(N/N=C/c2ccccc2F)n1,x,n,55.9,n
Clc1ccc(Cc2noc(-c3cccs3)n2)cc1,112.2,n,63.4,x
SMILES,MITF TRPM1 HTS,GAA850 FXN act,esBAF inh,Wnt bcat act
Cc1ccc(N2CC(C(=O)Nc3ccc4c(c3)OCCO4)CC2=O)cc1 (centres undefined),n,n,n,30
Cc1ccc(C(=O)Nc2ncc(Cc3ccccc3)s2)o1,n,n,n,51
CCCC#Cc1cnc2c(c1)C(=O)N([C@H](C)CO)C[C@H](C)[C@H](CN(C)C(=O)Nc1ccccc1OC)O2,x,x,n,x
Cc1cc(N/C=C/C(=O)c2ccc(Br)cc2)no1,105,n,81,33
COc1ccc(/C(C)=N/N2CCCCC2)c(O)c1,u,n,n,n
COc1ccc(NC(=O)Nc2ccc3c(c2)C(=O)N([C@@H](C)CO)C[C@@H](C)[C@@H](CN(C)C(=O)Nc2ccccc2)OCCCC[C@H](C)O3)cc1,x,x,n,x
Cc1c(C(=O)Nc2cccc([N+](=O)[O-])c2)csc1-c1ccccc1,n,n,49.7,x
O=C(NNC(=O)c1ccccc1F)c1cccc(-n2cccc2)c1,n,n,45,n
CCc1ccc(C(=O)CN2C(=O)NC3(CCCCCC3)C2=O)cc1,n,n,64.0,n
CCCCCc1cc(=O)c2ccccc2o1,n,n,50.2,n
CSc1nccc(N/N=C/c2ccccc2)n1,97.0,n,n,37.1
Cc1noc(C)c1NC(=O)Nc1cccc2c1O[C@H](CN(C)S(=O)(=O)c1cccs1)[C@@H](C)CN([C@@H](C)CO)C2=O,x,x,n,x
Cc1cc(C)nc(N/N=C/c2ccccc2OCc2ccc(Cl)cc2)n1,n,n,x,35.0
COc1ccc(-c2nc(NC3=NCCCCC3)sc2C)cc1,n,n,x,n
Cc1ccc2cc3cc(C(=O)NC4CCCCC4)oc3nc2c1,n,n,46.6,n
O=C(Nc1ncc(Cc2cccc(Cl)c2)s1)c1cccs1,n,n,47,x
Cc1noc(C)c1NC(=O)Nc1ccc2c(c1)CC(=O)N([C@@H](C)CO)C[C@H](C)[C@H](CN(C)C(=O)Nc1c(C)noc1C)O2,x,x,n,x
CC(Cc1cccnc1)NC(=O)c1cc(COc2c(F)cccc2F)on1 (centres undefined),n,n,x,n
CCSc1nnc2c(n1)[nH]c1c(C)cccc12,n,n,89,x
O=c1/c(=C\c2ccc(F)cc2)sc2n1CCCN=2,n,n,x,53
Cc1ccc(S(=O)(=O)Nc2ccc3c(c2)C(=O)N([C@H](C)CO)C[C@H](C)[C@@H](CN(C)C(=O)C2CCCCC2)OCCCC[C@@H](C)O3)cc1,x,x,n,x
CC(=O)NC(CC(=O)NNC(=O)COc1c(C)cccc1C)c1ccccc1 (centres undefined),n,n,x,61.6
Cc1onc(-c2c(Cl)cccc2Cl)c1NC(=O)NC1CCSC1 (centres undefined),x,n,x,34
O=C(Nc1ccc(Cl)cc1)C1C2CCCCC21 (centres undefined),x,n,72.5,n
COc1ccc(/C(N)=N/OC(=O)c2ccco2)cc1,n,n,n,n
SMILES,MITF TRPM1 HTS,GAA850 FXN act,esBAF inh,Wnt bcat act
Cc1cc(Cn2nc(-c3ccccc3)cc2C(=O)NCc2cccs2)on1,n,n,n,n
c1ccc(-c2nc(NCC3CCCO3)c3oc4ccccc4c3n2)cc1 (centres undefined),n,n,n,x
CCN1[C@@H]2c3ccc(-c4cccc(OC)c4)c(=O)n3C[C@H]1[C@H](CO)[C@H]2C(=O)N(C)C,x,x,n,x
c1ccc(-c2cc3ccccc3cn2)cc1,n,n,62,48
Cc1noc(C)c1S(=O)(=O)N(C)C[C@H]1OCCCC[C@H](C)Oc2ccc(NC(=O)Cc3ccccc3)cc2C(=O)N([C@H](C)CO)C[C@@H]1C,x,x,n,x
CO[C@@H]1CN(C)C(=O)c2ccc(NC(=O)Nc3ccc4c(c3)OCO4)cc2OC[C@H](C)NC[C@@H]1C,x,x,60,x
C[C@@H]1CN([C@H](C)CO)S(=O)(=O)c2ccc(C#CC3CCCCC3)cc2O[C@@H]1CN(C)Cc1cccnc1,x,x,n,x
Cc1ccc(N2C(=O)c3ccccc3NC2(C(=O)O)c2ccccc2)cc1Cl (centres undefined),n,n,60,57
O=C(N/N=C/C=C/c1ccco1)c1cccnc1,n,n,n,x
CNc1oc(-c2ccccc2)nc1C#N,n,n,x,n
C[C@H](CO)N1C[C@H](C)[C@@H](CN(C)Cc2ccc(Cl)c(Cl)c2)OCCCC[C@H](C)Oc2ccc(NS(=O)(=O)c3ccc(F)cc3)cc2C1=O,x,x,n,x
Cc1ccnc(NC(=O)CNC(=O)c2sc3ccccc3c2Cl)c1,85,n,52,n
Cc1ccc(-c2ccc3c(c2)O[C@H](CN(C)C(=O)C2CC2)[C@H](C)CN([C@H](C)CO)S3(=O)=O)cc1,x,x,n,x
Cc1cccc(/C=C(\C(=O)C(=O)O)c2ccc3ccccc3n2)c1,n,n,49.9,n
Cc1ccc(C(=O)Nc2nc3c(s2)CCCC3)o1,n,n,n,57
Cc1noc(C)c1NC(=O)N(C)C[C@H]1OCCCC[C@@H](C)Oc2ccc(NC(=O)NC(C)C)cc2C(=O)N([C@H](C)CO)C[C@H]1C,x,x,n,x

# Source: PubChem
